These results are taken from PubChem BioAssay (Tox21).

The source made the active and inactive calls. Calls come from the whole dose curve; as a rule, active = well fitted curve in the direction sought with a large enough effect in the repeat runs; inconclusive = weak or mixed curves; inactive = flat fitted curve, though single readings scatter.

This experiment can be described thus: qHTS assay to test for compound auto fluorescence at 535 nm (green) in HEK293 cell free culture (AID 720682). Conditions: cell-free medium, green autofluorescence 485/535 nm; series mostly up to 91.3 µM. The source says:
U.S. Tox21 Program National Center for Advancing Translational Sciences [NCATS] NIH Chemical Genomics Center [NCGC] U.S. Environmental Protection Agency [EPA] National Institutes of Environmental Health Sciences [NIEHS] National Toxicology Program [NTP] U.S. Food and Drug Administration [FDA] Tox21 Assay Overview: Compound auto fluorescence often interferes with screening of the compound library against various biological targets and signaling pathways. Some of these compounds may have fluorophoric properties. Such properties may interfere with the assay outputs resulting in false positives and/or negatives. To decrease such complications and ensure the compound activities are relevant in terms of biological response, the Tox21 10K compound library was screened for auto fluorescence. From the fluorophores used as reporter signals in our screening assays, the auto fluorescence equivalencies of compounds against three fluorophores have been evaluated: Triamterene, Fluorescein and Rose Bengal sodium for blue, green and red fluorescence, respectively. The fluorescence intensities were measured using Excitation/Emission wavelengths at 405/460nm, 485/535nm and 540/590nm for blue, green and red labels, respectively. This assay includes the green fluorescence data.
Tox21 Assay Protocol Summary: 5 uL of culture medium (DMEM containing 10% FBS) per well was dispensed into black wall/clear bottom 1536-well plates using a Multidrop Combi Dispenser (ThermoFisher Scientific, Waltham, MA). After 23 nL compound or DMSO vehicle was transferred into assay plate by a pintool work station (Kalypsys, San Diego, CA), fluorescence intensities in the assay plates were measured by an Envision (PerkinElmer, Shelton, CT) plate reader using three labels for measuring blue, green and red fluorescence at […] 460, 535 and 590nm respectively.
(In general: In qHTS, concentration-response curves come from the screen itself.)
For `CC[Si](OC(C)=O)(OC(C)=O)OC(C)=O`, the call was inactive.
The result for `CS(=O)(=O)Nc1ccc([N+](=O)[O-])cc1Oc1ccccc1` reads “inactive”; that for `ClC1=C(Cl)C(Cl)(Cl)C(Cl)=C1Cl`, “inactive”.
To `CC1COc2ccccc2N1C(=O)C(Cl)Cl` (stereo not given) belongs “inactive”; to `O=C(Cl)c1c(Cl)c(Cl)c(C(=O)Cl)c(Cl)c1Cl`, “inactive”.
To `S=c1nc[nH]c2nc[nH]c12` belongs “inactive”; to `CCCCCCCCC`, “inactive”; to `CNC[C@H](O)[C@@H](O)[C@H](O)[C@H](O)CO`, “inactive”.
For `Cc1ccc(C(=O)O)o1`, the compound was called inactive.
To `Oc1ccc2ccccc2c1` belongs “inactive”.
The result for `Nc1nc2ncc(CNc3ccc(C(=O)N[C@@H](CCC(=O)O)C(=O)O)cc3)nc2c(=O)[nH]1` reads “inactive”; that for `Cc1ccc(N)c(S(=O)(=O)O)c1`, “inactive”; that for `OC1CCCC1`, “inactive”.
With `COC(=O)c1ccc(C(=O)OC)cc1`, the compound was classed as inactive.
The result for `CC(C)(CO)COC(=O)C(C)(C)CO` reads “inactive”; that for `Cc1cc(O)c2c(c1)C(=O)c1cc(O)cc(O)c1C2=O`, “inactive”; that for `CC1CC(OC(=O)c2ccccc2O)CC(C)(C)C1` (stereo not given), “inactive”.
The result for `COC(=O)c1ccccc1O` reads “inactive”; that for `CC(C)(C)C(=O)C1C(=O)c2ccccc2C1=O`, “inactive”.
As for `C=CC(=O)OCCCCCCCC(C)C`, the outcome was inactive.
The result for `CCC(=O)O` reads “inactive”; that for `O=C(c1ccc(O)cc1)c1ccc(O)cc1O`, “inactive”; that for `O=C1CCCCC1`, “inactive”.
The result for `C=C(C)C(=O)OCCCCCCCCCCCC` reads “inactive”.
The result for `Oc1c(Cl)cc(Cl)c(Cl)c1Cl` reads “inactive”; that for `O=S(=O)(O)CCS`, “inactive”; that for `CCOC(=O)/C=C\C(=O)OCC`, “inactive”.
As for `NCc1cccc(CN)c1`, the compound was classed as inactive.
To `c1ccc2ccccc2c1` belongs “inactive”.
To `C=C1C2CCC(C2)C1(C)C` (stereo not given) belongs “inactive”; to `Cc1cc(=O)[nH]c(C(C)C)n1`, “inactive”.
To `O=S(=O)(Oc1ccc(Cl)cc1Cl)c1ccccc1` belongs “inactive”; to `COCC(C)O` (stereo not given), “inactive”.
For `Clc1ccc(Cl)c(Cl)c1Cl`, the result was inactive.
The result for `CCCCC(CC)COC(=O)CCCCCCCC(=O)OCC(CC)CCCC` (stereo not given) reads “inactive”; that for `CC#C[C@]1(O)CC[C@H]2[C@@H]3CCC4=CC(=O)CCC4=C3[C@@H](c3ccc(N(C)C)cc3)C[C@@]21C`, “inactive”.
Take `CC(C)(N=C=O)c1cccc(C(C)(C)N=C=O)c1`: the call was inactive.
The result for `CCCCOCCOCCOC(=O)CCCCC(=O)OCCOCCOCCCC` reads “inactive”; that for `CC(C)n1c(/C=C/[C@@H](O)C[C@@H](O)CC(=O)O)c(-c2ccc(F)cc2)c2ccccc21`, “inactive”.
Take `CCCCC(CC)C(=O)OCCOCCOCCOC(=O)C(CC)CCCC` (stereo not given): the result was inactive.
